Each structure is given as a SMILES string. About 83,000 compounds went through this panel and 20% of them were active in at least one assay; those are over-represented in the sample as a whole.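 Assay: single dose, 48 h. Readout: percent growth (0 = no net growth; negative = cell death). Active: <10.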 Values without a mark were called inactive. Active and inactive are the calls of the source.

Among the test systems are SR leukemia; RPMI-8226 leukemia; OVCAR-8 ovarian; OVCAR-5 ovarian; OVCAR-4 ovarian; SK-OV-3 ovarian; IGROV1 ovarian; OVCAR-3 ovarian; HS 578T breast; NCI/ADR-RES ovarian.
What all share (experiment): NCI-60 one-dose screen, 48 h (100 = growth as untreated, 0 = no growth, -100 = all killed)
What all share (details): 10 µM unless noted

`N#Cc1ccc2nc[nH]c2c1`: the growth was 106% with SR leukemia; 108% in the experiment on RPMI-8226 leukemia; 104% with OVCAR-8 ovarian; 108% with OVCAR-5 ovarian; 109% with OVCAR-4 ovarian; 109% in the experiment on SK-OV-3 ovarian. The growth with IGROV1 ovarian was 115%; in the experiment with OVCAR-3 ovarian, 102%; in the experiment on HS 578T breast, 100%; in the experiment on NCI/ADR-RES ovarian, 110%.
Take `C[n+]1cc2cc3c(cc2c2ccccc21)OCO3`: the growth in the experiment with SR leukemia is 15.6%; in the experiment with RPMI-8226 leukemia, 40.3%; in the experiment on OVCAR-8 ovarian it was 77.9%; with OVCAR-5 ovarian it was 74%; in the experiment on OVCAR-4 ovarian it was 52.3%; in the experiment with SK-OV-3 ovarian it was 46%. Further, the growth in the experiment with IGROV1 ovarian was 84.1%; with OVCAR-3 ovarian it was 51.5%; with HS 578T breast it was 42.1%; in the experiment with NCI/ADR-RES ovarian, 106%.
With `C/C=C/C1OCC(CC)C(CCC)O1` (stereo not given), the growth in the experiment with SR leukemia was 102%; in the experiment on RPMI-8226 leukemia, 94.5%; with OVCAR-8 ovarian, 103%; with OVCAR-5 ovarian, 98.7%; with OVCAR-4 ovarian it was 110%; in the experiment on SK-OV-3 ovarian it was 108%. Also, the growth with IGROV1 ovarian is 104%; with OVCAR-3 ovarian, 106%; in the experiment with HS 578T breast, 107%; in the experiment with NCI/ADR-RES ovarian, 108%.
Consider `O=C(O)CC1=CCCCC1`, for which the growth was 96.7% in the experiment with SR leukemia; 96.6% with RPMI-8226 leukemia; 104% in the experiment on OVCAR-8 ovarian; 98.5% in the experiment on OVCAR-5 ovarian; 100% with OVCAR-4 ovarian; 117% in the experiment with SK-OV-3 ovarian. Also, the growth with IGROV1 ovarian is 96.1%; in the experiment on OVCAR-3 ovarian, 101%; with HS 578T breast it was 108%; in the experiment on NCI/ADR-RES ovarian it was 96.9%.
Consider `CCOC(=O)CO`, for which the growth is 95% in the experiment with SR leukemia; 110% in the experiment with RPMI-8226 leukemia; 109% in the experiment on OVCAR-8 ovarian; 105% with OVCAR-5 ovarian; 111% with OVCAR-4 ovarian; 109% with SK-OV-3 ovarian. Moreover, the growth was 105% with IGROV1 ovarian, 125% in the experiment on OVCAR-3 ovarian, 109% in the experiment on HS 578T breast and 109% with NCI/ADR-RES ovarian.
On to `Cc1cccnc1NC1OC(=O)c2ccccc21` (stereo not given), for which the growth in the experiment with SR leukemia was 93.8%; with RPMI-8226 leukemia, 106%; in the experiment with OVCAR-8 ovarian it was 107%; with OVCAR-5 ovarian it was 106%; with OVCAR-4 ovarian it was 117%; with SK-OV-3 ovarian, 94.6%. The growth is 101% in the experiment with IGROV1 ovarian, 107% in the experiment with OVCAR-3 ovarian, 138% in the experiment with HS 578T breast and 103% in the experiment with NCI/ADR-RES ovarian.
Consider `Cc1onc(-c2ccccc2Cl)c1C(=O)Cl`, for which the growth in the experiment on SR leukemia was 83.8%; with RPMI-8226 leukemia, 99.9%; with OVCAR-8 ovarian, 95.4%; in the experiment on OVCAR-5 ovarian, 103%; in the experiment with OVCAR-4 ovarian it was 98%; in the experiment on SK-OV-3 ovarian, 99%. Also, the growth in the experiment on IGROV1 ovarian is 117%; in the experiment on OVCAR-3 ovarian, 127%; in the experiment with HS 578T breast it was 102%; in the experiment on NCI/ADR-RES ovarian it was 105%.
With `COC(=O)c1cccc([N+](=O)[O-])c1`, the growth in the experiment on SR leukemia is 99%; in the experiment on RPMI-8226 leukemia, 102%; in the experiment with OVCAR-8 ovarian, 107%; in the experiment with OVCAR-5 ovarian it was 111%; in the experiment on OVCAR-4 ovarian, 130%; in the experiment with SK-OV-3 ovarian, 115%. For the same compound, the growth was 111% in the experiment with IGROV1 ovarian, 108% with OVCAR-3 ovarian, 102% with HS 578T breast and 102% with NCI/ADR-RES ovarian.
Consider `CN(CCCN(C)CCC1CCCCC1)CCC1CCCCC1`, for which the growth in the experiment on SR leukemia is -36.3% (active); with RPMI-8226 leukemia, 43.6%; in the experiment on OVCAR-8 ovarian, 67.6%; with OVCAR-5 ovarian it was 56.4%; in the experiment with OVCAR-4 ovarian, 59.1%; with SK-OV-3 ovarian it was 58.9%. For the same compound, the growth in the experiment with IGROV1 ovarian was 66.6%; in the experiment on OVCAR-3 ovarian it was 73.9%; in the experiment with HS 578T breast, 51.2%; in the experiment with NCI/ADR-RES ovarian, 62%.
In the case of `S=C(Sc1ccc(Cl)cc1)Sc1ccc(Cl)cc1`, the growth in the experiment on SR leukemia is -46.5% (active); in the experiment with RPMI-8226 leukemia, -46.6% (active); in the experiment on OVCAR-8 ovarian it was 22.1%; with OVCAR-5 ovarian it was 60.1%; in the experiment on OVCAR-4 ovarian it was 10.1%; in the experiment with SK-OV-3 ovarian, 109%. In addition, the growth in the experiment on IGROV1 ovarian is -49.8% (active); with OVCAR-3 ovarian, -64.7% (active); with HS 578T breast, 7.84% (active); in the experiment on NCI/ADR-RES ovarian, 5.64% (active).
For `CCOc1ccccc1NC(=O)CCl`, the growth in the experiment on SR leukemia was 74.8%; in the experiment with RPMI-8226 leukemia, 88.8%; with OVCAR-8 ovarian, 86.9%; with OVCAR-5 ovarian, 124%; with OVCAR-4 ovarian, 45.9%; with SK-OV-3 ovarian it was 109%. Further, the growth in the experiment on IGROV1 ovarian is -12% (active); with OVCAR-3 ovarian, 95.4%; in the experiment with HS 578T breast it was 94.9%; in the experiment with NCI/ADR-RES ovarian it was 106%.
Regarding `Cc1c(-c2ccc(C3CCCCC3)cc2)nc2ccc(F)cc2c1C(=O)O`, the growth with SR leukemia was 7.53% (active); with RPMI-8226 leukemia it was 56.1%; in the experiment with OVCAR-8 ovarian, 37.6%; with OVCAR-5 ovarian, 76.7%; in the experiment with OVCAR-4 ovarian it was 84.2%; in the experiment on SK-OV-3 ovarian, 58.2%. Further, the growth with IGROV1 ovarian was 29.7%; with OVCAR-3 ovarian, 41%; with HS 578T breast it was 75.3%; in the experiment with NCI/ADR-RES ovarian, 45.7%.
Consider `CCOc1ccc(C(=O)O)cc1`, for which the growth in the experiment with SR leukemia is 99.4%; with RPMI-8226 leukemia, 103%; with OVCAR-8 ovarian, 106%; with OVCAR-5 ovarian, 105%; with OVCAR-4 ovarian, 103%; with SK-OV-3 ovarian, 98.8%. For the same compound, the growth in the experiment on IGROV1 ovarian is 113%; in the experiment on OVCAR-3 ovarian it was 115%; in the experiment with HS 578T breast it was 95.3%; with NCI/ADR-RES ovarian, 105%.
Turning to `Nc1nc(N)nc(N2CCCCC2)n1`, the growth is 97.9% in the experiment with SR leukemia; 101% in the experiment on RPMI-8226 leukemia; 105% in the experiment with OVCAR-8 ovarian; 102% in the experiment on OVCAR-5 ovarian; 111% in the experiment on OVCAR-4 ovarian; 106% in the experiment on SK-OV-3 ovarian. Besides, the growth in the experiment on IGROV1 ovarian is 96%; in the experiment with OVCAR-3 ovarian, 105%; in the experiment with HS 578T breast it was 97.3%; in the experiment on NCI/ADR-RES ovarian it was 110%.
On to `NC(=O)c1cc2c3ccccc3ccn2c1-c1ccccc1`, for which the growth is -22.3% (active) with SR leukemia; 7.04% (active) in the experiment with RPMI-8226 leukemia; 8.3% (active) in the experiment with OVCAR-8 ovarian; 33.5% with OVCAR-5 ovarian; 43.2% with OVCAR-4 ovarian; 12.7% in the experiment with SK-OV-3 ovarian. For the same compound, the growth is 20.2% in the experiment with IGROV1 ovarian, -20.6% (active) in the experiment on OVCAR-3 ovarian, 70.3% in the experiment with HS 578T breast and -12% (active) with NCI/ADR-RES ovarian.

(Values after PubChem BioAssay (NCI).)
